Source: PubChem BioAssay AID1159580 (chemical genetic matrix, 2015)
Among all 5,500 compounds or so, about 2,000 (36%) were called active. Roughly 18% stayed inconclusive and do not appear here. Rule as the data show it: active = normalized growth mostly below about 0.91 (no sharp cut-off); inconclusive = no clear call, values can overlap the other calls; inactive = mostly above about 0.92. The list shows a part of the results.

Assay: chemical genetic growth profiling, strain panel (AID 1159580);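 also: tested at 20 µM; growth read once vehicle control cultures reached saturation at 30 °C; 1 = growth at the plate median or of vehicle wells; lower values mean less growth of the strain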
Details: growth OD

Measured: normalized growth

Cc1cc(=O)n2[nH]cnc2n1
inactive: S. cerevisiae deletion strains, locus YAL013W, strain DEP1, stronger effect = lower value 1.05 | S. cerevisiae deletion strains, locus YBR229C, strain ROT2, stronger effect = lower value 1.01 | S. cerevisiae deletion strains, locus YDL101C, strain DUN1, stronger effect = lower value 1.06 | S. cerevisiae deletion strains, locus YDL134C, strain PPH21, stronger effect = lower value 0.964 | S. cerevisiae deletion strains, locus YDR150W, strain NUM1, stronger effect = lower value 1.05 | S. cerevisiae deletion strains, locus YEL061C, strain CIN8, stronger effect = lower value 1 | S. cerevisiae deletion strains, locus YGR078C, strain PAC10, stronger effect = lower value 1.05 | S. cerevisiae deletion strains, locus YHR030C, strain SLT2, stronger effect = lower value 1.14 | S. cerevisiae deletion strains, locus YHR087W, strain rtc3, stronger effect = lower value 0.99 | S. cerevisiae deletion strains, locus YJR043C, strain POL32, stronger effect = lower value 1.08 | S. cerevisiae deletion strains, locus YJR075W, strain HOC1, stronger effect = lower value 1.02 | S. cerevisiae deletion strains, locus YKL190W, strain CNB1, stronger effect = lower value 0.997 | S. cerevisiae deletion strains, locus YLR039C, strain RIC1, stronger effect = lower value 0.977 | S. cerevisiae deletion strains, locus YLR058C, strain SHM2 (second series), stronger effect = lower value 0.996 | S. cerevisiae deletion strains, locus YLR085C, strain ARP6, stronger effect = lower value 1.01 | S. cerevisiae deletion strains, locus YLR262C, strain YPT6, stronger effect = lower value 0.964 | S. cerevisiae deletion strains, locus YML094W, strain GIM5, stronger effect = lower value 0.985 | S. cerevisiae deletion strains, locus YMR219W, strain ESC1, stronger effect = lower value 0.99 | S. cerevisiae deletion strains, locus YMR263W, strain SAP30, stronger effect = lower value 1.02 | S. cerevisiae deletion strains, locus YNL153C, strain GIM3, stronger effect = lower value 1.03 | S. cerevisiae deletion strains, locus YNL298W, strain CLA4 (second series), stronger effect = lower value 1.01 | S. cerevisiae deletion strains, locus YNL322C, strain KRE1, stronger effect = lower value 1 | S. cerevisiae deletion strains, locus YNR030W, strain Alg12, stronger effect = lower value 1.02 | S. cerevisiae deletion strains, locus YPL055C, strain LGE1, stronger effect = lower value 0.997 | S. cerevisiae deletion strains, locus YPL241C, strain CIN2, stronger effect = lower value 1.01 | S. cerevisiae deletion strains, locus YPR135W, strain CTF4, stronger effect = lower value 1.09 | S. cerevisiae strains, strain wild type, stronger effect = lower value 1.01
